# The sample as a whole holds a higher share of hits than the screen did.
# Eya2 phos inh: Eya2 (human) phosphatase inhibition; O00167; recombinant Eya2, OMFP fluorescence dephosphorylation (OMFP is methylfluorescein phosphate); Potency, µM (doses to about 76.9 µM), most hits filed as inhibitors; hit rate 0.006% among 330,000; AID 488837
# Target sequence (O00167 whole entry, looked up): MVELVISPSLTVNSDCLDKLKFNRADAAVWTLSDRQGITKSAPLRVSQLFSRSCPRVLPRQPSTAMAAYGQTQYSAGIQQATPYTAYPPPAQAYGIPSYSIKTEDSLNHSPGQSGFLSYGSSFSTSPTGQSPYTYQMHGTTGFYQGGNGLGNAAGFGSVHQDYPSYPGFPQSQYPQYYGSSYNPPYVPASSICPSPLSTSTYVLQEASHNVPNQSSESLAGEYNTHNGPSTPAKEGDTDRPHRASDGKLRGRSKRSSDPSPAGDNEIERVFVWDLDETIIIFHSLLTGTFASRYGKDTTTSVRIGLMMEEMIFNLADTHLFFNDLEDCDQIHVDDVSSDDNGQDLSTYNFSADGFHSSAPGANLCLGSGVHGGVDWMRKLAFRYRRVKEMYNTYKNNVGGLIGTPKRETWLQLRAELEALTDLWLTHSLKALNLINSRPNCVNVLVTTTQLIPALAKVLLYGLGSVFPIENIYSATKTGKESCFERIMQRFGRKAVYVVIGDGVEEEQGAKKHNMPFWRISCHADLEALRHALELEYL
#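 Eya2 protein (added as 0.2 uM solution) was preincubated with compound for 10 min at ambient temperature in 50 mM HEPES pH 7.5, 50 mM NaCl, 5 uM MgCl2, 0.05% BSA, 1 mM DTT. OMFP (added at 50 uM) then reacted 10 min; fluorescence read at 485/525 nm.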
# ClpP mod: qHTS Assay for Activators of ClpP; Potency, µM (top dose mostly 57.5 µM); hit rate 1.9% among 340,000; AID 651965, 2013; ATP-dependent Clp protease proteolytic subunit (Bacillus subtilis (strain 168)), P80244; purified B. subtilis ClpP, FRET peptide cleavage, 20 min; active = well fitted falling curve with a large enough effect; inconclusive = small, poorly fitted or top-dose-only effect; inactive = no such curve, though single readings can be large or run the other way; note: the source files actives as falling curves though it sought activators and does not explain the sign; nearly all actives have a fitted effect of over 65% in size
#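 ClpP 10 microg/mL final, pH 8 Tris/KCl buffer with BSA, glycerol, Tween-20; compound pinned in; FRET-FV substrate; RT 20 min; Ex320/Em430; ΔFRET vs ADEP 5.8 microM, DMSO, no enzyme.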
# p53 reactivation: re-activators of mutant p53; H1299 p53-A138V BP100-luciferase reporter, luminescence, 24 h; Potency, µM (highest dose often 92.2 µM), most hits filed as activators; hit rate 0.063% among 320,000; note: nearly all actives have a fitted effect of over 45% in size
#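 H1299 (p53-null), stable ts p53-A138V + BP100-Luc; 1000 cells/well, Opti-MEM/10% FBS; cpd 4 pt, 1:5; 24 h, 37 deg C, 5% CO2; detection reagent 10 min RT; luminescence.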
# USP2a inh: blocks human ubiquitin-specific protease USP2a. O75604. hit rate 0.01% among 330,000. USP2 core, Ub-CHOP2 coupled fluorogenic reporter, 485/531. Potency, µM (highest dose often 38.3 µM), hits mostly inhibitors. AID 463254
#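 Deubiquitinase activity read as fluorescence (485/531 nm) after Ub-CHOP2 cleavage activates the enterokinase reporter on its substrate; USP2 core 10nM, Ub-CHOP2 and substrate 25nM each, 30min compound preincubation then 60min RT; data normalized to NEM, curves fitted.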
# a7 integrin act: integrin-mediated muscular dystrophy alleviation activation | alpha7betagal myoblasts, beta-gal FDG fluorescence, 48 h | Potency, µM (series often up to 38.3 µM), usual class: activators | hit rate 0.064% among 350,000; note: nearly all actives have a fitted effect of over 60% in size
#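 alpha7betagal+/- myoblasts (passage 13, 250/well) treated 48 h at 37C with compounds at 1:260 dilution of DMSO stock. Lysed, then beta-galactosidase activity read as FDG fluorescence (ex 480/em 540) after 30 min, with pre-read for autofluorescence.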
# Mm-Cpn inhibitor: M. maripaludis TRiC chaperonin inhibition. purified Mm-Cpn ATPase, ADP Transcreener TR-FRET. Potency, µM (top dose mostly 76.9 µM), usual class: inhibitors. hit rate 0.031% among 330,000. AID 504842; note: nearly all actives have a fitted effect of over 80% in size
#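 Eu-cryptate anti-ADP/ADP-d2 competition gives a ratio inversely related to ADP. Enzyme at 25 nM was pre-exposed to compound for 10 min, then given 10 uM ATP for 30 min, 37°C throughout.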
# Hits are given with their value; . = inactive; ? = inconclusive; / = not tested or not shown; [ ] = another dose, or the depositor's remark. Unless noted, calls come from the whole dose curve; as a rule, active = well fitted curve in the direction sought with a large enough effect; inconclusive = small, poorly fitted or top-dose-only effect, or another doubt; inactive = no such curve, though single readings can be large; an effect the other way counts as inactive or inconclusive.
SMILES,Eya2 phos inh,ClpP mod,p53 reactivation,USP2a inh,a7 integrin act,Mm-Cpn inhibitor
O=C(C[n+]1ccccc1Br)c1ccc(I)cc1,/,.,/,/,/,/
CC(=O)Nc1sc(C)c(C)c1C(=O)OCC(=O)N(C)C1CCS(=O)(=O)C1 (centres undefined),.,35µM,.,.,.,.
CC(C)c1ccc(C(=O)C[N+]2(C)CCOCC2)cc1,/,.,/,/,/,/
Cc1ccnc(NC(=O)c2ccc(Cl)cc2Cl)n1,.,/,.,.,/,.
Nc1c(Cl)cc(C=O)cc1Cl,/,.,/,/,/,/
COc1ccc2nc(C)cc(SCC(=O)O)c2c1,.,.,.,.,.,.
COc1ccc(N2CCN(C(c3ccccc3)c3nnnn3C(C)C)CC2)cc1 (centres undefined),/,.,/,/,/,/
COc1cc(-c2nc(-c3ccc(NC(=O)c4ccc5c(c4)OCO5)cc3)no2)cc(OC)c1OC,.,20µM,.,.,.,.
O=C1NC(c2ccccc2)N=C2Oc3ccccc3C=C12 (centres undefined),/,11µM,/,/,.,/
C=C1CSc2nc(=O)c3c(C)c(C)sc3n21,.,15.8µM,.,.,.,.
CC(CNC(=O)CCc1cn(Cc2ccccc2Cl)c2ccccc12)c1ccccc1 (centres undefined),/,.,/,/,/,/
Cc1ccc(-c2csc3ncnc(Sc4nnnn4-c4ccccc4)c23)cc1,/,.,/,/,/,/
CCC(C)NC(=O)c1cn(CC)c2ccc(S(=O)(=O)N3CCc4ccccc4C3)cc2c1=O (centres undefined),/,.,/,/,/,/
Cc1cc(C)cc(Nc2ccc(C(=O)O)cc2N)c1,.,28µM,?,.,.,?
COc1cc(-c2nnc(SCC(=O)/C(C#N)=C(\C)N)o2)cc(OC)c1OC,.,14µM,.,.,.,.
CN(c1ccc(Br)cc1)S(=O)(=O)c1ccc2[nH]cc(C(=O)NCCN3CCOCC3)c(=O)c2c1,.,.,.,.,.,.
COc1ccc(Br)cc1C(=O)Nc1ccccc1N1CCN(C(=O)c2ccccc2)CC1,.,/,.,.,.,.
COc1cccc(CNc2nc3nc(C)c(Cl)c(C)n3n2)c1,.,31.6µM,?,.,.,.
CCOC(=O)c1c(NC(=O)C2COc3ccccc3O2)sc2c1CCN(Cc1ccccc1)C2 (centres undefined),.,25.1µM,.,.,.,.
O=C(/C=C\c1ccc2c(c1)OCO2)NC1CC(=O)N(c2ccccc2)C1 (centres undefined),/,.,/,/,/,/
COC(=O)c1ccc(NC(=O)CC2C(=O)N(c3ccccc3)C(=O)N2Cc2ccco2)cc1 (centres undefined),/,.,/,/,/,/
Oc1cc(O)c(/C=C/c2ccnc3ccccc23)c(O)c1,/,.,/,/,/,/
O=C(CSc1ncccc1-c1nc2ccccc2[nH]1)NCc1ccco1,.,14.1µM,?,.,.[7.66 µM],.
Cc1cccc(C(=O)N[C@H](C(=O)Nc2ccc(S(=O)(=O)NC3=NCCCCC3)cc2)C(C)C)c1,.,35.5µM,.,.,.,.
O=C(Nc1ccc(-c2cn3c(n2)SCC3)cc1)c1ccc2ccccc2n1,.,22.4µM,.,.,.,.
SMILES,Eya2 phos inh,ClpP mod,p53 reactivation,USP2a inh,a7 integrin act,Mm-Cpn inhibitor
CCOC(=O)CN(c1ccccn1)S(=O)(=O)c1ccccc1,.,31.6µM,.,.,.,.
O=[N+]([O-])c1cc(S(=O)(=O)Nc2ccc(Cl)cc2)ccc1N/N=C/c1ccncc1,.,/,.,.,?,.
CC(=O)ON(C(C)=O)c1ccc(/C=C2\C=Cc3ccccc32)cc1,/,.,/,/,/,/
CN(C)c1ccc(N=Cc2cccc3ccccc23)cc1,/,.,/,/,/,/
Nc1cc(=O)[nH]c(=S)[nH]1,/,.,/,/,/,/
COc1ccc(C2C(C(=O)Nc3ccccc3OC)=C(C)Nc3ncnn32)cc1 (centres undefined),.,.,.,.,.,.
Cc1nn(-c2ccc(F)cc2)c2c1cc(C#N)c1nc3ccccc3n12,.,15.8µM,.,.,.,.
